Measurements published in PMC4336329 (PLoS ONE, 2015).
The whole screen tested about 310,000 compounds, of which about 14,000 (4.5%) showed an effect of 50% or more. Effects have a minus sign here. Many of the other results were omitted from the sample, so strong results are more common in it than they were.

biological target: human ether-à-go-go-related gene (hERG) potassium channel (human, UniProt Q12809); experiment: primary screen, population patch clamp on CHO cells stably expressing hERG; higher = less effect of the substance
Sequence (Q12809 whole entry, looked up): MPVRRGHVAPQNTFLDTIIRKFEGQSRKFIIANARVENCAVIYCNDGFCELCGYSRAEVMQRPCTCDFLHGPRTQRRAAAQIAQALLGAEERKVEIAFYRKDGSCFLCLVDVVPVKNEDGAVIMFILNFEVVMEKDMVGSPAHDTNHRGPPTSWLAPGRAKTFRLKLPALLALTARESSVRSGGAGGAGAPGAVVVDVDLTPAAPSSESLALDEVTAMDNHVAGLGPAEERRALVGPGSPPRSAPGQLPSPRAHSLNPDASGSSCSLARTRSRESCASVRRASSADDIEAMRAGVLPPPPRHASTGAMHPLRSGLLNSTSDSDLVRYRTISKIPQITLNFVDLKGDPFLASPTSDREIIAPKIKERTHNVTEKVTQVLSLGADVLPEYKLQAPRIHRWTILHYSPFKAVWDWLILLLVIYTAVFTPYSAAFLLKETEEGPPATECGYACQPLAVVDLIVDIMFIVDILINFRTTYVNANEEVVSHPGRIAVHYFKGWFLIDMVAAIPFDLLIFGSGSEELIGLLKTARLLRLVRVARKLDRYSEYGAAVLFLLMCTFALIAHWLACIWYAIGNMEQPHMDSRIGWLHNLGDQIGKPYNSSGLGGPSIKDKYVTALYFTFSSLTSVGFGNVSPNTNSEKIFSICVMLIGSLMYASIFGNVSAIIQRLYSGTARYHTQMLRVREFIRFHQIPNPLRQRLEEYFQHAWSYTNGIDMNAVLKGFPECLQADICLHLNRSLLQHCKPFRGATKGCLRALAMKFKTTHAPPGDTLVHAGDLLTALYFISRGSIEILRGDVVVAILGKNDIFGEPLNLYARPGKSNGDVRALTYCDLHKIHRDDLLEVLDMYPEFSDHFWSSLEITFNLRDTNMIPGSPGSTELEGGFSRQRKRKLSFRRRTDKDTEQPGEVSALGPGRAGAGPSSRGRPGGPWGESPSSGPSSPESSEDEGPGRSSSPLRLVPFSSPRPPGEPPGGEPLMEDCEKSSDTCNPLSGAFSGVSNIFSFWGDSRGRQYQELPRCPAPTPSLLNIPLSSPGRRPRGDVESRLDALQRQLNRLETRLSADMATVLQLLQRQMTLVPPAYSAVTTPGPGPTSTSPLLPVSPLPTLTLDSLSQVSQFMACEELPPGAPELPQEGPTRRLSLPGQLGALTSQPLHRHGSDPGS
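Further: peak tail current of the secondary pulse compared with the same well before compound.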

Compound | hERG current change (%, negative = inhibition) at 10uM
CCC(=O)NCCc1nc2cc(NC(=O)c3ccc(F)cc3)ccc2n1C | 1.29%
O=C(Cc1ccc(-n2c(=O)c3ccccc3n(Cc3ccc(F)cc3)c2=O)cc1)NCC1CCCO1 (stereo not drawn) | -19.6%
CCc1nn(CC(=O)NCCCN2CCCC2=O)c(=O)c2cc3sccc3n12 | -12.3%
COc1ccc(NC(=O)c2cc3c(s2)CCC(C)C3)cc1S(=O)(=O)N1CCOCC1 (stereo not drawn) | -19.1%
O=C(CCl)Nc1nc(-c2ccco2)c(-c2ccco2)s1 | -10.1%
CCc1ccc(-n2c(SCc3c(C)noc3C)nnc2-c2ccncc2)cc1 | -36.6%
CCOc1ccc2nc3c(cc2c1)CN(CCOC)C(=NC)S3.Cl | 11.2%
Cc1noc(/C=C/N(C)C)c1S(=O)(=O)N1CCc2ccccc21 | -18.6%
COc1ccc(-c2cc3ccccc3n2CC(O)Cn2nc(C)cc2C)cc1 (stereo not drawn) | 4.62%
COc1cc(OC)c(C2=NOC(C(=O)NCc3cccnc3)C2)cc1Cl (stereo not drawn) | 13%
COc1ccc(C(=O)Nc2nc3c(s2)CCCC3)cc1S(=O)(=O)N1CCCc2ccccc21 | -2.36%
COc1ccc(CCC(=O)N2CCN(c3ccccc3)CC2)cc1OC | 14%
CCc1c(C)nc2ncnn2c1N1CCC(C(=O)Nc2ccc(C)cc2)CC1 | -55.9%
COc1cccc(CN2CCN(S(=O)(=O)c3ccc(Br)cc3)CC2)c1 | -29.4%
Cc1ccc(S(=O)(=O)N2CCC(=O)N(CCOC(=O)Nc3cc(C)cc(C)c3)CC2)cc1 | -40.7%
Cc1ccc(NC(=O)C2CCN(S(=O)(=O)c3ccc4c(c3)CCCC(=O)N4)CC2)cc1N(C)C | -14.7%
COc1ccc(-n2c(SCC(=O)Nc3ccccc3)nnc2-c2ccoc2C)cc1 | -71.8%
CCN(CC)CCNC(=S)Nc1ccc2nc(N3CCOCC3)cc(C)c2c1 | 11.7%
COc1ccc(C)cc1NC(=O)C(NCC1CCCO1)c1ccccc1 (stereo not drawn) | -51.4%
COc1ccc(CCNS(=O)(=O)c2ccc3c(c2)CCN3C(=O)C2CC2)cc1OC | 0.919%
O=c1ccnc(NCCc2ccccc2)[nH]1 | 12.7%
O=S(=O)(c1ccc(Oc2ccc(S(=O)(=O)N3CCOCC3)cc2)cc1)N1CCOCC1 | 9.29%
C/C(=N\Nc1ncnc2sc(C)c(C)c12)c1ccccn1 | -35.5%

Compound | hERG current change (%, negative = inhibition) at 10uM
CCC(C)NC(=O)CSC1=Nc2ccccc2C2=NC(CC(=O)NCc3ccc(F)cc3)C(=O)N12 (stereo not drawn) | -11.4%
Cc1ccc2oc(=O)c3cnn(CC(=O)N(CCCN4CCOCC4)Cc4ccco4)c3c2c1 | -57.5%
COc1ccc(N2CCN(c3ncnc4scc(-c5ccccc5)c34)CC2)cc1 | 18.6%
CC(C)(C)c1ccccc1OCCOCCN1CCCCCC1.O=C(O)C(=O)O | -39.1%
COc1cccc(CNC(=O)CCC2CCCN(C3CCOCC3)C2)c1 (stereo not drawn) | -0.768%
O=C(c1ccc2c3c(cccc13)C(=O)N(O)C2=O)N1CCCCC1 | 12.4%
CC(C)OCCCN(C)C1CCN(S(=O)(=O)c2ccc(-c3cc(C(F)(F)F)no3)s2)CC1 | -54.6%
O=C(NCc1ccc(Cl)cc1)C(=O)NCC1OCCN1C(=O)c1cccs1 (stereo not drawn) | -7.77%
CCCCCC(=O)N1CCN(S(=O)(=O)c2ccc3c(c2)OCCO3)CC1 | -61%
O=C(CN1C(=O)NC2(CCCCC2)C1=O)Nc1cc(C(F)(F)F)ccc1N1CCCCC1 | -1.7%
Cc1ccc(C(=O)Nc2cccc(C(F)(F)F)c2)cc1Nc1ncnc2nc[nH]c12 | -60.2%
O=C(Nc1cc([N+](=O)[O-])ccc1F)C1CC1 | -4.7%
COC(=O)c1ccc(C(=S)N2CCCCC2)cc1 | 8.89%
CC(=O)c1ccc(NC(=O)C(=O)c2cn(CC(=O)N3CCCCC3)c3ccccc23)cc1 | 6.65%
Cc1cc(NC(=O)CSc2nnc(-c3ccc(Br)o3)n2Cc2ccccc2)no1 | -51.2%
COc1ccc(NC(=O)C(=O)NCC(c2ccco2)N2CCc3ccccc3C2)cc1OC (stereo not drawn) | -69.4%
CC(=O)c1ccc(N2CCN(C(=O)C3(S(=O)(=O)c4ccc(Cl)cc4)CC3)CC2)cc1 | -51.8%
CCn1cc(CN2CCC(C(=O)Nc3cccc(-c4cccc(F)c4)c3)CC2)cn1 | -66.4%
COc1cc(C(=O)NC2CCN(Cc3nnnn3Cc3cccs3)CC2)cc(OC)c1OC | -5.59%
COc1cccc(C(=O)NCC2CCN(c3ccc(S(=O)(=O)N4CCOCC4)cc3)CC2)c1 | -22.9%
COc1ccccc1N1CCN(Cc2cn[nH]c2-c2ccc(F)cc2)CC1 | -55.3%
CCOC(=O)C1(CCCc2ccccc2)CCN(C(=O)c2ccoc2)CC1 | -54.3%
CCOc1ccc(NC(=O)CN2CCN(CC(=O)Nc3cc(OC)cc(OC)c3)CC2)cc1 | -74.9%

Compound | hERG current change (%, negative = inhibition) at 10uM
Cc1nc2ccc(Br)cn2c1C(=O)N/N=C\c1ccccc1[N+](=O)[O-] | 27.6%
O=C(Cn1cc(C(=O)C2CC2)c2ccccc21)NCc1ccccc1 | 3.43%
COc1cc(OC)cc(-c2nnc(SCC(=O)N3CCOCC3)o2)c1 | 9.82%
CC(=O)NC(CC(=O)Nc1nc(-c2ccccc2)c(C(C)=O)s1)c1ccccc1 (stereo not drawn) | -44.4%
CC(=O)NC(NC(=S)Nc1ccc(N=Nc2ccccc2)cc1)C(Cl)(Cl)Cl (stereo not drawn) | 19.6%
COC(=O)[C@@H](NC(=O)NCCC1=CCCCC1)C(C)C | -3.29%
COc1ccc(N2CCN(C3CCCN(Cc4cccc(C(C)=O)c4)C3)CC2)cc1 (stereo not drawn) | -30.2%
CCOC(=O)c1cc(-c2ccc(OC)cc2)n(CCC(=O)NC2CCN(Cc3ccccc3)CC2)c1C | -65.7%
C/C=C/c1ccc(OCCCCN2CCN(CC)CC2)c(OC)c1.O=C(O)C(=O)O | -29.5%
COc1ccc(-c2cc(C(F)(F)F)nc(SCCC(=O)NCc3ccccc3)n2)cc1 | -14.5%
FC(F)(F)c1ccc2nnc(-c3c(Cl)cccc3Cl)n2c1 | -4.48%
Cc1ccc(-c2noc(CN(C)C(=O)c3ccc(Br)o3)n2)cc1 | -18.7%
O=c1c2ccccc2nc(SCc2nc3ccccc3s2)n1CCCO | -4.88%
COc1ccc(CN(C)C(=O)Cc2ccc(S(=O)(=O)N3CCOCC3)s2)cc1OC | 7.58%
COc1cc(CCC(=O)N2CCN(c3cccc(C)c3C)CC2)cc(OC)c1OC | -2.88%
COC(=O)N/N=C/c1ccc(-c2ccc(C)c(Cl)c2)o1 | -6.4%
CC1(C)CC(=O)C=C(NC2=CC3OC(c4ccccc4)OCC3OC2=O)C1 (stereo not drawn) | -0.196%
Cc1ccc(N(CC(=O)NC2CCCCC2)C(=O)CCC(=O)Nc2nccs2)cc1 | -4.93%
CCCOc1ccc(C(=O)N(Cc2cccs2)C2CCS(=O)(=O)C2)cc1 (stereo not drawn) | -8.87%
CCCc1nc(SCC(=O)N2c3ccccc3CC2C)c2c(C)c(C)sc2n1 (stereo not drawn) | 14.1%
O=C(CN1CCN(S(=O)(=O)c2cc(Cl)ccc2Cl)CC1)c1ccc(O)c(O)c1 | 26.3%
CC(C)c1nc2sc3c(SCC(N)=O)ncnc3c2c2c1CCC2 | 11.9%
COCCCN1CN=C(NS(=O)(=O)c2ccc(C)cc2)NC1 | 13.3%

Compound | hERG current change (%, negative = inhibition) at 10uM
O=C(NCCc1ccccc1)c1ccco1 | 0.15%
CC(=O)N1CCN(C(=S)c2cccc([N+](=O)[O-])c2)CC1 | 8.96%
Cc1ccc(NC(=O)c2sc3ncnc(N4CCN(c5ccccn5)CC4)c3c2C)c(C)c1 | -48.4%
CSc1ccccc1C(=O)NC(C)c1ccc(-n2ccnc2)cc1 (stereo not drawn) | -39.7%
CC(C)CC(=O)N1CCN(S(=O)(=O)c2ccccc2)CC1 | 0.444%
O=C(CN1CCN(c2ccc(O)cc2)CC1)Nc1ccc(SC(F)F)cc1 | -74.7%
O=C(NC(=S)Nc1ccc2ncccc2c1)c1ccccc1 | 2.36%
C=CCN1C(=O)C(CC(=O)O)SC1=Nc1c(C)n(C)n(-c2ccccc2)c1=O (stereo not drawn) | 1.73%
OCC1(CO)COC(CCc2ccccc2)=N1 | 16.1%
Cc1nn(-c2ccccc2)c(Cl)c1/C=N\NC(=O)c1cnccn1 | -5%
CN(C)S(=O)(=O)N1CCN(CC(=O)Nc2cc(Cl)ccc2Cl)CC1 | -50.8%
Cc1ccc(C(=O)N/C(=C/c2ccc(-c3ccc([N+](=O)[O-])cc3)o2)C(=O)NCCCN(C)C)cc1 | -73.7%
CCS(=O)(=O)NCC(c1cccnc1)N1CCN(c2ccc(F)cc2)CC1 (stereo not drawn) | -7.91%
COc1ccc(CCN(Cc2cccs2)S(=O)(=O)c2ccc(S(=O)(=O)N(C)C3CCCCC3)cc2)cc1OC | 2.56%
O=C1CN(CC(=O)Nc2ccc(SC(F)F)cc2)CCN1 | -32.6%
COC(=O)C1=C(c2ccc(OC(F)(F)F)cc2)C[C@@H]2CC[C@H]1N2C(=O)NCc1cccc2ccccc12 | 20.4%
O=C1N(Cc2cccc(Cl)c2)C[C@@H]2C[C@@H](c3cccc4ncccc34)N3CCC[C@@]123 | -48.8%
O=C(CSc1ccc(Cl)cc1)Nc1ccccc1N1CCN(C(=O)c2ccccc2)CC1 | -14.9%
COc1ccc2c(-c3ccccc3)cc(SC(C)C(N)=O)nc2c1 (stereo not drawn) | 19.3%
CCN(CC)CCCN(C(=O)c1ccco1)c1nc(-c2ccc(Cl)cc2)cs1.Cl | -71.2%
Cc1cc(OCC(=O)OCC(=O)Nc2cc(C(F)(F)F)ccc2N2CCOCC2)ccc1Cl | 11.1%
